Assay results published in PubChem BioAssay AID1159580 (chemical genetic matrix, 2015).
Hit rate of the full screen: of about 5,500 compounds, about 2,000 (36%) were called active. Not shown: some 18% with an inconclusive outcome. Rule as the data show it: active = normalized growth mostly below about 0.91 (no sharp cut-off); inconclusive = no clear call, values can overlap the other calls; inactive = mostly above about 0.92. This is one part of the list.

Test: chemical genetic growth profiling, strain panel (AID 1159580);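 also: tested at 20 µM; growth read once vehicle control cultures reached saturation at 30 °C; 1 = growth at the plate median or of vehicle wells; lower values mean less growth of the strain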
Conditions: S. cerevisiae deletion strains, growth OD

Measured: normalized growth

CCCOc1ccccc1-c1nc2n[nH]nc2c(=O)[nH]1
inactive: locus YAL013W, strain DEP1, stronger effect = lower value 0.99 | locus YAL021C, strain ccr4, stronger effect = lower value 0.965 | locus YAL026C, strain drs2, stronger effect = lower value 1.02 | locus YAL030W, strain snc1, stronger effect = lower value 0.995 | locus YAL040C, strain CLN3, stronger effect = lower value 1.05 | locus YBL061C, strain skt5, stronger effect = lower value 1 | locus YBR009C, strain hhf1, stronger effect = lower value 1.03 | locus YBR021W, strain FUR4, stronger effect = lower value 0.996 | locus YBR023C, strain chs3, stronger effect = lower value 1 | locus YBR171W, strain sec66, stronger effect = lower value 1.01 | locus YBR229C, strain ROT2, stronger effect = lower value 1 | locus YBR231C, strain swc5, stronger effect = lower value 1.02 | locus YBR279W, strain paf1, stronger effect = lower value 1.01 | locus YCL011C, strain gbp2, stronger effect = lower value 1.01 | locus YCL016C, strain dcc1, stronger effect = lower value 1.01 | locus YCL029C, strain bik1, stronger effect = lower value 1.01 | locus YCL061C, strain MRC1 (second series), stronger effect = lower value 0.993 | locus YCL061C, strain MRC1, stronger effect = lower value 1 | locus YCL069W, strain vba3, stronger effect = lower value 0.992 | locus YCR088W, strain abp1, stronger effect = lower value 1 | locus YDL005C, strain med2, stronger effect = lower value 1 | locus YDL035C, strain GPR1, stronger effect = lower value 1.02 | locus YDL040C, strain nat1, stronger effect = lower value 0.991 | locus YDL074C, strain BRE1, stronger effect = lower value 1.01 | locus YDL101C, strain DUN1, stronger effect = lower value 1.01 | locus YDL134C, strain PPH21, stronger effect = lower value 1.01 | locus YDL185W, strain tfp1, stronger effect = lower value 1.01 | locus YDL192W, strain arf1, stronger effect = lower value 1.01 | locus YDR001C, strain nth1, stronger effect = lower value 0.998 | locus YDR069C, strain doa4, stronger effect = lower value 1.02 | locus YDR101C, strain arx1, stronger effect = lower value 1 | locus YDR137W, strain rgp1, stronger effect = lower value 1 | locus YDR159W, strain sac3, stronger effect = lower value 1.03 | locus YDR162C, strain NBP2, stronger effect = lower value 1.01 | locus YDR195W, strain ref2 1.04 | locus YDR297W, strain sur2, stronger effect = lower value 1 | locus YDR318W, strain mcm21, stronger effect = lower value 1.01 | locus YDR334W, strain swr1, stronger effect = lower value 1.01 | locus YDR335W, strain msn5, stronger effect = lower value 1 | locus YDR363W, strain ESC2, stronger effect = lower value 0.985 | locus YDR388W, stronger effect = lower value 1.02 | locus YDR392W, strain spt3, stronger effect = lower value 0.956 | locus YDR502C, strain sam2, stronger effect = lower value 1.01 | locus YEL003W, strain gim4, stronger effect = lower value 1.01 | locus YEL037C, strain rad23, stronger effect = lower value 0.998 | locus YEL061C, strain CIN8 (second series), stronger effect = lower value 1 | locus YEL061C, strain CIN8, stronger effect = lower value 1.01 | locus YER002W, strain NOP16, stronger effect = lower value 1.01 | locus YER015W, strain faa2, stronger effect = lower value 1.01 | locus YER016W, strain bim1, stronger effect = lower value 1.01 | locus YER110C, stronger effect = lower value 1.01 | locus YER111C, strain swi4, stronger effect = lower value 1.01 | locus YER155C, strain BEM2 (second series), stronger effect = lower value 1.05 | locus YER155C, strain BEM2, stronger effect = lower value 1 | locus YER167W, strain BCK2, stronger effect = lower value 1.01 | locus YFR010W, strain ubp6, stronger effect = lower value 1.01 | locus YGL078C, strain dbp3, stronger effect = lower value 1.01 | locus YGL086W, strain mad1, stronger effect = lower value 1 | locus YGL167C, strain pmr1, stronger effect = lower value 1.01 | locus YGL173C, strain kem1, stronger effect = lower value 1.01 | locus YGL227W, strain vid30, stronger effect = lower value 1.01 | locus YGL240W, strain doc1, stronger effect = lower value 1.05 | locus YGL248W, strain PDE1, stronger effect = lower value 0.981 | locus YGL253W, strain hxk2, stronger effect = lower value 1.01 | locus YGR078C, strain PAC10, stronger effect = lower value 1.01 | locus YGR135W, strain pre9, stronger effect = lower value 1.01 | locus YGR229C, strain SMI1, stronger effect = lower value 1.01 | locus YGR252W, strain gcn5, stronger effect = lower value 1.03 | locus YHR013C, strain ard1, stronger effect = lower value 0.978 | locus YHR027C, strain rpn1, stronger effect = lower value 1 | locus YHR030C, strain SLT2, stronger effect = lower value 1 | locus YHR079C, strain IRE1 (second series), stronger effect = lower value 1.01 | locus YHR094C, strain hxt1, stronger effect = lower value 1.02 | locus YHR129C, strain ARP1, stronger effect = lower value 1 | locus YHR142W, strain chs7, stronger effect = lower value 0.953 | locus YHR200W, strain rpn10, stronger effect = lower value 1.01 | locus YIL066C, strain RNR3, stronger effect = lower value 1 | locus YIL073C, strain SPO22, stronger effect = lower value 1.08 | locus YIL125W, strain kgd1, stronger effect = lower value 1 | locus YIR030C, strain dcg1, stronger effect = lower value 1.01 | locus YJL092W, strain hpr5, stronger effect = lower value 1 | locus YJL095W, strain BCK1 (second series), stronger effect = lower value 1.01 | locus YJL095W, strain BCK1, stronger effect = lower value 0.994 | locus YJL115W, strain asf1, stronger effect = lower value 1 | locus YJL129C, strain trk1, stronger effect = lower value 0.992 | locus YJL134W, strain LCB3, stronger effect = lower value 1.01 | locus YJL154C, strain vps35, stronger effect = lower value 0.999 | locus YJL164C, strain tpk1, stronger effect = lower value 0.987 | locus YJL166W, strain qcr8, stronger effect = lower value 1.01 | locus YJL168C, strain set2, stronger effect = lower value 1.01
